Source: PubChem (National Center for Advancing Translational Sciences (NCATS))
L3MBTL1 inh – qHTS Assay for the Inhibitors of L3MBTL1; Lethal(3)malignant brain tumor-like protein 1 (Homo sapiens), Q9Y468; AlphaScreen L3MBTL1–H3K9me1 peptide binding; Potency, µM (doses to about 57.1 µM), for inactives: at the top dose activity, negative = inhibition, actives largely listed as inhibitors; 230,000 compounds, 0.66% hits; further: on the % scale 0 is the no-effect control and ±100 the full control effect; nearly all actives have a fitted effect of over 60% in size
Target sequence (Q9Y468 whole entry, looked up): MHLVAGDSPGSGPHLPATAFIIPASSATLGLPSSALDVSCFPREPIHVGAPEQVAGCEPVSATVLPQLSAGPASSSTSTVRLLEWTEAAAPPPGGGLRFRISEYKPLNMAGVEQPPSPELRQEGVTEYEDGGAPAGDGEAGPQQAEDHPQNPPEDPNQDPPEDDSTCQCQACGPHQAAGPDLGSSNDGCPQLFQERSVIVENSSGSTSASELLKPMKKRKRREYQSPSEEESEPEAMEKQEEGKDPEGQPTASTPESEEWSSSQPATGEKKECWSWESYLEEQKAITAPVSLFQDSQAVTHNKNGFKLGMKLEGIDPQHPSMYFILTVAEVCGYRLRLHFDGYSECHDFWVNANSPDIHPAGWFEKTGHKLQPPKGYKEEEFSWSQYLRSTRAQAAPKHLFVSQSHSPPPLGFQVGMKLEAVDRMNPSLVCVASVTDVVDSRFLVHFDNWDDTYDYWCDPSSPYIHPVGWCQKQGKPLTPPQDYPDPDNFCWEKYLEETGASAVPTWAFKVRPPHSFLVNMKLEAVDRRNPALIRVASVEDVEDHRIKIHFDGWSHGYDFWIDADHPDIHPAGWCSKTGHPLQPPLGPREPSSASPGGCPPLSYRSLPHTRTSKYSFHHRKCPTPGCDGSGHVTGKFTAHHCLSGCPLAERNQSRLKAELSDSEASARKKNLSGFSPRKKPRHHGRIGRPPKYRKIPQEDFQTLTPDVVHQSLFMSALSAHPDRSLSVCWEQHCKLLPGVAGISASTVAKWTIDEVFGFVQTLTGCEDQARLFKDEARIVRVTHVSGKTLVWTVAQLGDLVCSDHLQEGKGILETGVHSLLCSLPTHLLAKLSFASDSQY
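AlphaScreen assay: L3MBTL1 (50 nM final) was preincubated 30 min at room temperature with biotinylated H3(1-15)K9me1 peptide (75 nM final), then 30 min with library compounds; streptavidin donor and nickel chelate acceptor beads (10 ug/mL final) added, 30 min dark.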
Pol iota inh – qHTS for Inhibitors of Polymerase Iota; Potency, µM (top dose mostly 115 µM), without a hit: at the highest dose activity, negative = inhibition, usual class: inhibitors; 390,000 compounds, 1% hits; Pol iota fluorescent replication assay, 10 min; DNA polymerase iota (Homo sapiens), Q9UNA4
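Fluorescent replication assay read twice, at 0 min and 10 min after adding 50 nM (final) substrate. Enzyme (10 nM) and compounds were first incubated 15 min at room temperature; enzyme-free buffer wells were negative controls.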
POLK inh – qHTS for Inhibitors of Polymerase Kappa; purified Pol kappa, fluorescent DNA synthesis assay, 10 min; AID 588579, 2011; 400,000 compounds, 0.53% hits; Potency, µM (doses to about 107 µM), for inactives: at the top dose activity, negative = inhibition, usual class: inhibitors; further: on the % scale 0 is the no-effect control and ±100 the full control effect
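Readout: fluorescence, taken kinetically at 0 and 10 min. Conditions: 10 nM Pol kappa, 15 min RT compound preincubation, 50 nM substrate final. Controls: enzyme-free buffer wells.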
Pol beta inh – qHTS Assay for Inhibitors of DNA Polymerase Beta; Pol beta primer extension/strand displacement, fluorescence kinetic; Potency, µM (doses to about 114 µM), without a hit: at the top dose activity change, negative = inhibition, hits mostly inhibitors; 340,000 compounds, 1.3% hits; further: on the % scale 0 is the no-effect control and ±100 the full control effect
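Human Pol beta at 10 nM; strand-displacement substrate 50 nM final. Compound exposure 15 min at room temperature before start, reaction 10 min at room temperature.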
Pol eta inh – qHTS for Inhibitors of Polymerase Eta. recombinant Pol eta, fluorescent DNA replication assay. AID 588591, 2011. 390,000 compounds, 1.2% hits. Potency, µM (titrated, usually from 114 µM), inactives show top-dose activity change, negative = inhibition, actives largely listed as inhibitors; further: on the % scale 0 is the no-effect control and ±100 the full control effect
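Fluorescent replication assay: 50 nM final substrate added after a 15 min room-temperature compound preincubation with 10 nM enzyme. Signal taken at 0 min and again at 10 min.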
WRN helicase inh – qHTS for Inhibitors of WRN Helicase. Potency, µM (top dose mostly 114 µM), without a hit: top-dose activity change, negative = inhibition, actives largely listed as inhibitors. AID 651768, 2012. WRN helicase unwinding, fluorescent forked duplex, kinetic. 360,000 compounds, 0.46% hits. Bifunctional 3'-5' exonuclease/ATP-dependent helicase WRN (Homo sapiens), Q14191; further: on the % scale 0 is the no-effect control and ±100 the full control effect; nearly all actives have a fitted effect of over 55% in size
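Kinetic fluorescence helicase assay: unwinding of a quenched forked DNA duplex (100 nM final) with 2 mM ATP final raises red fluorescence (525/598 nm). Compounds sat 15 min at room temperature with 20 nM WRN beforehand.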
* hit, by the source's call; u = inconclusive; x = no result shown; [ ] = dose if it differs, or a comment. Sampled rows, rich in hits. Any-hit rate of the full collection: about 2.5%. The call rests on the fitted dose curve; in most records, active means well fitted curve in the direction sought with a large enough effect; inconclusive means small, poorly fitted or top-dose-only effect, or another doubt; inactive means no such curve, though single readings can be large; an effect the other way counts as inactive or inconclusive. Potency means the concentration at half of the fitted maximal effect.

SMILES | L3MBTL1 inh | Pol iota inh | POLK inh | Pol beta inh | Pol eta inh | WRN helicase inh
O=c1[nH]c(/C=C/c2ccccc2)c([N+](=O)[O-])c(=O)[nH]1 | 3% | u | -6% | u | u | -26%
Cc1cc(C(=O)N/N=C/c2cc(N=Nc3ccccc3)ccc2O)n[nH]1 | -17% | 2% | -3% | 25µM* | -7% | -31%[57.1 µM]
O=C(CNC(=O)Cc1ccccc1)NCC(=O)OCC(=O)c1ccc(F)cc1 | -10%[11.4 µM] | 64% | 3% | 7% | -13% | 10%
CC(C)=CC(=O)OCC(=O)Nc1nc(C)c(Cl)cc1Cl | -1% | 2% | -9% | 21% | 1% | -2%
Oc1ccc(/C=N/NC(=S)Nc2cccnc2)cc1O | 11µM* | 3.5µM* | u | u | u | -29%
CC(C)NC(=O)/C(C#N)=C/c1ccc2c(c1)OCCO2 | 8% | 143% | -16% | 39% | 0% | 4%
O=C(Cc1cccs1)Nc1nnc(-c2ccccc2)s1 | 6% | 34% | 9% | 16% | -15% | -1%
CCOc1ccccc1-n1cnc(C#N)c1N | 4%[11.4 µM] | 25% | 8% | 67% | -7% | -8%
COc1ccc2c3c(c(=O)oc2c1)C1O[C@](c2ccsc2)(Cc2cc(C#N)ccc21)O3 | x | x | x | 3.2µM* | x | x
CC(C)c1cc(CNC(=O)c2ccc(OC3CCN(Cc4ccccn4)CC3)cc2)on1 | x | 21% | 13% | 16% | -12% | 1%
Cc1ccc(S(=O)(=O)CCC(=O)c2cccc([N+](=O)[O-])c2)cc1 | x | 84% | -12% | 8% | -4% | 14µM*
CO/N=C(/C(=O)N[C@@H]1C(=O)N2C(C(=O)O)=C(CSc3nc(C)c(CC(=O)O)s3)CS[C@H]12)c1csc(N)n1 | x | x | -3%[19.4 µM] | x | x | x
CC1=C(O)C(=O)C(C2=C(O)C(=O)C(C)=C(O)C2=O)=C(O)C1=O | x | 13% | u | x | -2% | -2%
COc1ccc(/C=C2\SC(=S)N(CCC(=O)Nc3ccc(O)cc3)C2=O)cc1 | 2% | 92% | -5% | 2% | -7% | 4%
CCOC(=O)c1ccc(N=c2ssnc2Cl)cc1 | x | 37% | 4% | 7% | -3% | 22µM*
Cc1c(Cl)cccc1N=Cc1ccc([N+](=O)[O-])s1 | u | 35µM* | -17% | u | 89µM* | -17%
O=C(CCCCCNC(=O)c1ccccc1Br)N=Nc1c(O)[nH]c2ccccc12 | -28% | 79µM* | -17% | 2% | -7% | -18%[57.1 µM]
Cc1cccc2cc(/C=N/NC(=O)c3ccncc3)c(Cl)nc12 | x | -1% | -1% | -8% | 22% | 9%
CC(=O)Nc1ccc(NC(=O)CCc2nc3sc4c(c3c(=O)[nH]2)CCCC4)cc1 | -6% | 40µM* | -43% | x | u | -13%
O=C(/C=C/c1ccccc1Cl)Nc1cccnc1 | 2% | u | u | 12% | u | -7%[11.6 µM]
COc1ccc(NC(=O)CCCn2c(=O)c3sccc3n(Cc3ccccc3)c2=O)cc1 | -4% | 44% | -7% | 5% | -7% | -10%
CCOc1ccc(NC2=CC(=O)C(=O)c3ccccc32)cc1 | x | 35µM* | -4% | x | 40µM* | -15%
COc1ccc(N2CC(C(=O)Nc3cc(C(F)(F)F)ccc3N3CCCC3)CC2=O)c(OC)c1 (stereo not drawn) | -4% | 10% | 0% | x | -25% | -5%
O=C(O)[C@@H]1[C@H]2C[C@H]3c4[nH]c5ccccc5c4CCN3C[C@@H]2CC[C@@H]1O | -5% | u | u | x | 79µM* | 10%
Cc1sc(-n2c(C)cc(C=O)c2C)c(C(=O)O)c1C | x | 35µM* | -25% | u | 50µM* | -25%
SMILES | L3MBTL1 inh | Pol iota inh | POLK inh | Pol beta inh | Pol eta inh | WRN helicase inh
O=C1C=CC(=O)C(C2=C3C(=O)N(CCc4ccccc4)CC(=O)N3CCC2)=C1 | -11% | u | -23% | 2% | -13% | 40µM*
CCCC[C@@H]1C[C@H]1[C@@H](NC(=O)c1ccccc1)c1ccccc1C(F)(F)F | 9% | 7% | -4% | -4% | -9% | -8%
[N-]=[N+]=Nc1ccc(C(=O)CSC[C@H](NC(=O)CC[C@H](N)C(=O)O)C(=O)NCC(=O)O)cc1 | x | 28µM* | u | u | u | x
COc1ccc(-c2cc(C(=O)NCCN3CCOCC3)c3cc(C(C)C)ccc3n2)cc1 | x | 4% | 7% | 10% | -21% | -6%
Cc1cc(C)cc(NC(=O)Nc2ccc(NC(=O)c3ccccc3O)cc2)c1 | x | 0% | -10% | 35µM* | -16% | -4%
Cc1ccc(/C=N/Nc2cccc(C(=O)O)c2)s1 | -21% | -21% | -13% | u | u | u
O=C(NCCO)Nc1ccc2nc(-c3ccco3)c(-c3ccco3)nc2c1 | 0.71µM* | x | x | 4.5µM* | x | x
CC1=C(C(=O)O)N2C(=O)C(NC(=O)c3nn(C)cc3Cl)C2SC1 (stereo not drawn) | 4% | 13% | -11% | 28% | -29% | 7%
CCCCC(=O)OCC(=O)N1N=C(c2c[nH]c3ccccc23)C(O)C1c1ccc(OC)cc1 (stereo not drawn) | x | 5% | -13% | 11% | -9% | -6%
CNC(=O)CSc1nnnn1CCCOC | x | 0% | -11% | 3% | -12% | -5%
Oc1ccc(N=Cc2ccc(-c3cccs3)s2)cc1 | u | u | -34% | u | 32µM* | 50µM*
COc1ccc(CNC(=O)c2cc3c(=O)n(Cc4ccc(OC)cc4)ccc3nc2C)cc1 | x | 19% | -2% | 22% | -26% | x
N#C/C(=C/c1ccc(Cl)cc1)c1nc(-c2ccc(Br)cc2)cs1 | x | u | -24% | -8% | -11% | x
O=C1C(C=Nc2ccccc2O)=C(O)c2ccccc21 | -7% | 8% | 0% | 35µM* | -11% | -15%
N#C/C(=C\c1cccnc1)C(=O)Nc1ccccc1 | 10% | 81% | -8% | -7% | -18% | 8%
COc1cccc(NC(=O)CN(C)C(=O)C2CC3C=CC2C3)c1 (stereo not drawn) | 3% | 36% | -1% | x | -9% | 8%
CCc1ccc(OCC(=O)NNC(=O)c2ccc(NC(=O)C3CC3)cc2)cc1 | x | 79µM* | -8% | 32µM* | u | -35%
